From PMC5540273 (PLoS ONE, 2017)
Values joined by “and” are separate entries in the source; they are usually repeats but may differ in a detail not shown here. Equal values may be shown once. Read-outs that look alike come from different tables or passages of the source.

Key:
CAMKK2 = settings: n = 1
CASK = settings: n = 1
CDC2L1 = tested on: T1, CDC2L1; settings: n = 1
T1 construct: gene CDK11B

CDC2L2 = settings: n = 1
CDC2L5 = tested on: T2, CDC2L5; settings: concentration: 1 μM, replicates: in singlicate; n = 1
T2 construct: gene CDK13

CDK11 = tested on: T3, CDK11; settings: n = 1
T3 construct: gene CDK19

CDK2 = settings: n = 1
CDK3 = settings: n = 1
CDK4-cyclinD1 = settings: concentration: 1 μM, replicates: in singlicate; n = 1
CDK4-cyclinD3 = settings: n = 1
[1] = concentration: 1 μM,replicates: in singlicate, 1 µM
[2] = concentration: 1 μM, replicates: in singlicate
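Further: KINOMEscan kinase panel screen.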

| SMILES | %Inh (CAMKK2; [1]) | %Inh (CASK; [1]) | %Inh (CDC2L1; [1]) | %Inh (CDC2L2; [1]) | %Inh (CDC2L5) [%] | %Inh (CDK11; [1]) | %Inh (CDK2; [1]) | %Inh (CDK3; [1]) | %Inh (CDK4-cyclinD1) [%] | %Inh (CDK4-cyclinD3; [1]) | %Inh (CAMKK2; [2]) [%] | %Inh (CASK; [2]) [%] | %Inh (CDC2L1; [2]) [%] | %Inh (CDC2L2; [2]) [%] | %Inh (CDK11; [2]) [%] | %Inh (CDK2; [2]) [%] | %Inh (CDK3; [2]) [%] | %Inh (CDK4-cyclinD3; [2]) [%] |
| --- | --- | --- | --- | --- | --- | --- | --- | --- | --- | --- | --- | --- | --- | --- | --- | --- | --- | --- |
| CSc1nn2c(=O)cc(N3CCOCC3)nc2n1Cc1cccc(C(F)(F)F)c1C [GSK2363608] | 14% and 0% | 19% and 16% | 3% and 0% | 25% and 0% | 0 | 5% and 35% | 6% and 0% | 17% and 0% | 0 | 6% and 0% | – | – | – | – | – | – | – | – |
| Cl.c1ccc(-c2n[nH]cc2-c2ccnc(-c3ccc(CN4CCOCC4)cc3)c2)nc1 [GW776245] | – | – | – | – | 0 | – | – | – | 4 | – | 19 | 6 | 5 | 8 | 0 | 0 | 46 | 0 |
| COC(=O)c1c(-c2ccccc2)c2cc(OC)ccc2c(=O)n1Cc1ccccc1 | – | – | – | – | 0 | – | – | – | 0 | – | 17 | 0 | 7 | 3 | 12 | 2 | 10 | 0 |
| Cc1ccc(-c2cc(-c3c[nH]nc3-c3ccccn3)ccn2)cc1 [GW684088] | – | – | – | – | 0 | – | – | – | 28 | – | 26 | 0 | 0 | 17 | 16 | 0 | 0 | 0 |
| Cc1csc(-c2nc(Nc3ccncc3)c3ccccc3n2)n1 [GW869640] | – | – | – | – | 8 | – | – | – | 11 | – | 23 | 26 | 0 | 5 | 7 | 7 | 9 | 1 |
| O=C(O)COc1ncnc2cc(-c3ccc4[nH]ncc4c3)sc12 | – | – | – | – | 5 | – | – | – | 1 | – | 24 | 0 | 8 | 0 | 21 | 0 | 20 | 0 |
| O=C(Nc1n[nH]c2cc(-c3cccc(F)c3F)ccc12)C1CC1 [SB-733894] | – | – | – | – | 8 | – | – | – | 0 | – | 13 | 30 | 2 | 0 | 5 | 22 | 0 | 30 |
| Cc1cccc(-c2nc(Nc3ccncc3)c3ccccc3n2)n1 [GW855857] | – | – | – | – | 0 | – | – | – | 13 | – | 7 | 0 | 0 | 0 | 0 | 0 | 20 | 0 |
| Fc1cc(Cl)ccc1Nc1ccnc2cc(I)ccc12 [GW551191] | – | – | – | – | 0 | – | – | – | 0 | – | 0 | 24 | 0 | 0 | 16 | 0 | 0 | 0 |
| O=C(Nc1ccccc1)Nc1cccc(Oc2ccc3nccn3n2)c1 | – | – | – | – | 0 | – | – | – | 24 | – | 0 | 16 | 0 | 5 | 0 | 0 | 10 | 0 |
| Cc1cc(NCC(c2ccccc2)c2ccccc2)nc(NCc2ccc(C(F)(F)F)cc2)n1 [GW497681] | – | – | – | – | 0 | – | – | – | 0 | – | 23 | 0 | 0 | 5 | 0 | 0 | 0 | 0 |
| Cc1cccc(-c2nc(Nc3cccc(C(N)=O)c3)c3ccccc3n2)n1 [GW876019] | – | – | – | – | 10 | – | – | – | 18 | – | 0 | 30 | 0 | 2 | 8 | 0 | 59 | 0 |
| COc1cc2nccc(Nc3ccc(NC(=O)c4ccc(C)cc4)c(O)c3)c2cc1OC.Cl [GW440132] | – | – | – | – | 0 | – | – | – | 0 | – | 32 | 2 | 0 | 3 | 5 | 0 | 9 | 0 |
| O=c1cc(N2CCOCC2)nc2n(Cc3cccc(Cl)c3Cl)ccn12 [GSK2286295] | – | – | – | – | 0 | – | – | – | 0 | – | 16 | 9 | 13 | 16 | 23 | 0 | 0 | 0 |
| O=C(Nc1n[nH]c2nc(-c3nccs3)c(Br)cc12)C1CCCC1 [SB-742609] | – | – | – | – | 0 | – | – | – | 41 | – | 0 | 19 | 100 | 0 | 0 | 86 | 60 | 14 |
| CC(=O)Nc1nc2cnc(Nc3cc(NC(=O)c4cccc(CCC#N)c4)ccc3C)nc2s1 | – | – | – | – | 36 | – | – | – | 0 | – | 0 | 10 | 6 | 9 | 2 | 3 | 0 | 0 |
| COc1ccc(Nc2nccc(-c3cccc(NC(=O)c4cc5cc(F)ccc5[nH]4)c3)n2)cc1 [GSK1229782] | – | – | – | – | 0 | – | – | – | 17 | – | 29 | 14 | 4 | 24 | 24 | 17 | 20 | 0 |
| Fc1cccc(COc2nnc(-c3ccc4c(c3)CCO4)o2)c1 | – | – | – | – | 18 | – | – | – | 9 | – | 0 | 10 | 1 | 0 | 16 | 0 | 4 | 0 |

| SMILES | %Inh (CAMKK2; [1]) | %Inh (CASK; [1]) | %Inh (CDC2L1; [1]) | %Inh (CDC2L2; [1]) | %Inh (CDC2L5) [%] | %Inh (CDK11; [1]) | %Inh (CDK2; [1]) | %Inh (CDK3; [1]) | %Inh (CDK4-cyclinD1) [%] | %Inh (CDK4-cyclinD3; [1]) | %Inh (CAMKK2; [2]) [%] | %Inh (CASK; [2]) [%] | %Inh (CDC2L1; [2]) [%] | %Inh (CDC2L2; [2]) [%] | %Inh (CDK11; [2]) [%] | %Inh (CDK2; [2]) [%] | %Inh (CDK3; [2]) [%] | %Inh (CDK4-cyclinD3; [2]) [%] |
| --- | --- | --- | --- | --- | --- | --- | --- | --- | --- | --- | --- | --- | --- | --- | --- | --- | --- | --- |
| CN1C(=O)C(Nc2ccc(Cl)c(C(=O)O)c2)=C(c2ccc(Cl)cc2)C1=O [SB-404290] | – | – | – | – | 1 | – | – | – | 0 | – | 0 | 3 | 0 | 0 | 0 | 13 | 6 | 0 |
| CC(C)(C)c1ccc(C(=O)Nc2cn3cc(Cl)ccc3n2)cc1 | – | – | – | – | 6 | – | – | – | 11 | – | 14 | 18 | 0 | 0 | 16 | 0 | 0 | 0 |
| CS(=O)(=O)c1ccc(-c2c(-c3ncn[nH]3)sc(N3CCOCC3)c2C#N)cc1 | – | – | – | – | 0 | – | – | – | 0 | – | 19 | 0 | 9 | 10 | 0 | 0 | 17 | 0 |
| O=C1NC(=O)C(N2CCc3ccccc32)=C1c1ccccc1Cl [SB-373598] | – | – | – | – | 0 | – | – | – | 14 | – | 4 | 0 | 0 | 3 | 12 | 16 | 0 | 15 |
| COc1cccc(NC(=O)NC2CCN(c3ccnc(Nc4ccc(F)cc4)n3)C2)c1 (stereo not drawn) [GSK1379721] | – | – | – | – | 0 | – | – | – | 0 | – | 14 | 7 | 0 | 14 | 59 | 0 | 18 | 0 |
| NC(=O)c1nnc2ccccc2c1N | – | – | – | – | 11 | – | – | – | 32 | – | 0 | 36 | 7 | 25 | 3 | 6 | 19 | 0 |
| Cn1ccc2ncnc(Oc3ccc(Nc4nc5ccccc5[nH]4)cc3)c21 | – | – | – | – | 0 | – | – | – | 0 | – | 22 | 0 | 0 | 1 | 6 | 6 | 0 | 0 |
| Cc1cc(-c2ccc3c(c2)CC[C@@H](N[C@@H](C)c2ccccc2)C3)cnc1N.Cl [GW412617] | – | – | – | – | 0 | – | – | – | 0 | – | 23 | 0 | 0 | 2 | 40 | 12 | 6 | 0 |
| COc1cc2ncn(-c3cc(OCC4CCCO4)c(C(N)=O)s3)c2cc1OC (stereo not drawn) [GSK204607] | – | – | – | – | 0 | – | – | – | 0 | – | 8 | 0 | 0 | 8 | 0 | 0 | 0 | 0 |
| COc1ccc2nc(-c3cccc(C)n3)nc(Nc3ccncc3)c2c1 [GSK204919] | – | – | – | – | 0 | – | – | – | 0 | – | 0 | 23 | 0 | 0 | 0 | 0 | 0 | 0 |
| COc1cc(Nc2nccc(N3CCC(NC(=O)Nc4cc(C)ccc4C)C3)n2)cc(OC)c1OC (stereo not drawn) [GSK1379762] | – | – | – | – | 0 | – | – | – | 0 | – | 0 | 42 | 0 | 0 | 17 | 0 | 15 | 0 |
| COc1ccccc1-c1ccc2c(NC(=O)C3CC3)n[nH]c2n1 [SB-711239] | – | – | – | – | 2 | – | – | – | 9 | – | 0 | 8 | 0 | 3 | 19 | 0 | 8 | 0 |
| Cc1nnc(-c2ccc3occ(-c4ccc(S(C)=O)cc4)c3c2)[nH]1 (stereo not drawn) | – | – | – | – | 11 | – | – | – | 0 | – | 14 | 0 | 0 | 0 | 0 | 2 | 7 | 2 |
| CCn1c(-c2ccccn2)nc2cnccc21 [SB-736398] | – | – | – | – | 100 | – | – | – | 0 | – | 0 | 2 | 27 | 0 | 0 | 0 | 0 | 3 |
| O=C(Nc1n[nH]c2nc(-c3nccs3)c(Br)cc12)C1CC1 [SB-742251] | – | – | – | – | 13 | – | – | – | 65 | – | 0 | 42 | 0 | 0 | 0 | 81 | 50 | 25 |
| Cc1ccc(NC(=O)Nc2cc(C(C)(C)C)nn2-c2ccccc2)cc1 [GSK1014915] | – | – | – | – | 0 | – | – | – | 0 | – | 0 | 12 | 31 | 7 | 62 | 0 | 8 | 4 |
| Clc1cc(Cl)cc(Nc2ccnc(Nc3cc(Cl)cc(Cl)c3)n2)c1 [GSK175726] | – | – | – | – | 0 | – | – | – | 0 | – | 0 | 13 | 5 | 18 | 19 | 0 | 0 | 0 |
| Nc1ncnc2[nH]c(-c3ccccc3)nc12 [AH5015] | – | – | – | – | 0 | – | – | – | 0 | – | 0 | 15 | 0 | 5 | 0 | 0 | 2 | 11 |
